# Experimental data published in the OligoGym collection.
# Target: IFI44L
# Experiment: pooled miR-30 sensor sort-seq; sequence = guide strand
# Conditions: shRNA
# Note: reference of the scale not given here.
row,Sequence,sensor-assay potency score (higher = more potent)
1,TTTCGATAAACGACACACCAGT,-0.943
2,TTGAAGTGAAAACCATAGGGAA,-0.486
3,TAATACTTCTTTGTGAACTTGC,0.781
4,TACTTCTTTGTGAACTTGCTTC,0.0933
5,TTTATGGACATTCATGACCCGG,-1.2
6,TTCTTTGTGAACTTGCTTCACT,0.156
7,TTATGGACATTCATGACCCGGC,-0.0543
8,TTGTCTTGAAGAACCTCACTGC,0.709
9,TTTGTGAACTTGCTTCACTTTT,-0.819
10,TATGTCGTCTAGGTTATCCTTA,0.221
11,TAGCATTTTATGGACATTCATG,-1.18

# Target: IFLTD1
# Experiment: as above
# Conditions: shRNA
row,Sequence,sensor-assay potency score (higher = more potent)
1,TTGAATAATACTAACCATCTGC,0.269
2,TCTTCTTTTTCTTAGACCCTGA,-0.319
3,TTGTCCATTCACATTTTGCTGG,-0.587
4,TAATTTGAGATATCTTTCTTAG,-0.577
5,TATAGTTACTCTACTAATCTGA,0.529
6,TTGAGATATCTTTCTTAGGTTG,-0.851
7,TTGCTCTAAACTTGTCTTGTTC,-0.614
8,TTGCTTTTCTAGTAGCTGGTTG,-0.208
9,TAAGTTTCTTTGAATCACCAAA,-0.981
10,TAGACAGATAGTAACCAAGAGG,-1.22
11,TTTTCCACTCTGGAACAGCTAC,-0.846
12,TTGTTATACAATCAGGACTTGC,-1.51

# Target: IFNA17
# Experiment: as above
# Conditions: shRNA
row,Sequence,sensor-assay potency score (higher = more potent)
1,TATCACACATGCTTCCAGGTTA,0.103
2,TAGAGAACAGATGGATTTGTAG,-0.448
3,TCTGAGGCAGATCACAGCCTAG,-1.69
4,TGTATTTCTTCTCTGTTAGATA,-1.15
5,TTCTCTGTTAGATAAAGAGTGA,-0.598
6,TTCCAGGTTATTCAGTTGCTGG,-1.21
7,TCTTCTGGAACTGGTTGCCATC,-1.69
8,TATTTTTTGCAAGTTTGTTGAA,-0.556
9,TCTTCCATCCCAACCTCCTGTA,-0.396
10,TTGCTGGTAAAGTTCAGTGGAA,-0.731

# Target: IFT52
# Experiment: as above
# Conditions: shRNA
row,Sequence,sensor-assay potency score (higher = more potent)
1,TTTCACATTTAGCTGCTCGTGA,0.557
2,TTCATGTTTCACATTTAGCTGC,-0.162
3,TTAATATTGGTGTCAAATCTGG,-0.514
4,TGAATCTTCCAATTACTCCGAA,0.152
5,ATATTGATCACTGAACATGTGA,-0.0473
6,TGAACATGTGACATGAACCAAG,-0.609
7,TTTGGCATCCTGTTGGTCCTTT,0.0621
